From PubChem
Sampled rows, rich in hits. Any-hit rate of the full collection: about 2.4%.
M1 ag: human M1 muscarinic receptor agonists, primary screen, Fluo-8 calcium fluorescence, CHO-K1 cells, HTS | activation, % at 3 µM | AID 588814, 2011 | 360,000 tested, 0.33% active | CHO-K1 hM1, agonist mode; 0% DMSO, 100% acetylcholine EC100 | Muscarinic acetylcholine receptor M1 (Homo sapiens), P11229;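 active = activation above the run's mean compound activation plus 3 SD, cut at about 16% in these data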;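 also: peak over basal fluorescence ratio within a 140 s kinetic read after compound addition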
Target sequence (P11229 whole entry, looked up): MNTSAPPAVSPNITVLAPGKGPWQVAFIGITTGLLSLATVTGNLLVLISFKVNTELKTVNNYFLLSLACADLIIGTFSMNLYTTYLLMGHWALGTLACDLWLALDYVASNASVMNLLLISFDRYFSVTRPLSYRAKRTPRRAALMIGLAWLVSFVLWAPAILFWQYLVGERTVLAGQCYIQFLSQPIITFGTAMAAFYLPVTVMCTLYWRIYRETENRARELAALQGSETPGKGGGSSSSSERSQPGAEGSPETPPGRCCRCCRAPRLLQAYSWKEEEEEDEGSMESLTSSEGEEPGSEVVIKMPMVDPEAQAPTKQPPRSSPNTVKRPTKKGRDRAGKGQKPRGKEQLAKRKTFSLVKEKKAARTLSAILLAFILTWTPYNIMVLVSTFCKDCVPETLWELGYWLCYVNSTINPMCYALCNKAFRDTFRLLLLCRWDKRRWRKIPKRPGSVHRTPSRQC
CHO-K1 Ca ag: counter-screen for M1 agonists: effect in parental CHO-K1 cells | AID 602248, 2012 | activation, % at 3 µM | Fluo-8 calcium fluorescence; scaled to maximal ATP response, vehicle zero | 360,000 tested, 0.48% active; in the data active = activation above about 15%;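 also: untransfected CHO-K1 host cells lacking M1 receptor as counterscreen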
CHRM1 PAM: human M1 muscarinic receptor positive allosteric modulators, primary screen, CHO-K1 cells, Fluo-8 calcium fluorescence, 1536-well | CHO-K1 hM1, ACh EC20; 0% = ACh EC20, 100% = maximal ACh | Muscarinic acetylcholine receptor M1 (Homo sapiens), P11229 | 360,000 tested, 0.088% active | AID 588819, 2011 | activation, % at 3 µM; in the data active = activation above about 19%, passing the limit was not always enough
M1 antag: human M1 muscarinic receptor antagonists, primary screen, CHO-K1 cells, Fluo-8 calcium fluorescence, 1536-well; Muscarinic acetylcholine receptor M1 (Homo sapiens), P11229; CHO-K1 hM1, ACh EC80 antagonist; inhibition, % at 3 µM; 360,000 tested, 1.3% active; AID 588852, 2011;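 active = percent inhibition above its own plate's cutoff, namely the mean of that plate's compound wells plus 3 SD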;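 also: peak over basal fluorescence ratio during 140 s after agonist addition; 0% = ACh EC80 plus DMSO and 100% = DMSO alone without agonist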
CHO-K1 Ca PAM: nonselective calcium activators in parental CHO-K1 cells, primary screen, counter-screen for M1 PAM project, cell-based, Fluo-8 calcium fluorescence, full deck, 1536-well | ATP EC20; 0% at ATP EC20, 100% at ATP max | activation, % at 3 µM | 360,000 tested, 0.02% active | AID 602247, 2012;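 active = activation above the run cutoff, the mean activation of all test compounds plus 3 SD, cut at about 40% in these data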;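 also: peak over basal fluorescence ratio in a 140 s read after ATP addition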
CHO-K1 Ca antag: M1 antagonist counterscreen hit in parental CHO-K1 cells. 360,000 tested, 0.6% active. ATP-induced calcium, Fluo-8 fluorescence. inhibition, % at 3 µM. AID 602250;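 active = inhibition above a per-plate cutoff, the plate's mean sample inhibition plus 3 SD, cut at about 24% in these data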;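 also: 0% = DMSO plus EC80 ATP and 100% = DMSO alone without ATP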
Starred values were filed as active, the others as inactive; . = no result shown.

SMILES	M1 ag	CHO-K1 Ca ag	CHRM1 PAM	M1 antag	CHO-K1 Ca PAM	CHO-K1 Ca antag
CCOC(=O)CSc1nc2ccc(NC(=O)CSc3nnnn3Cc3ccccc3)cc2s1	-3	2	-5	21	3	10
COCCn1nnnc1CN1CCN(C(=O)c2ccco2)CC1	-6	1	1	-7	7	-14
NS(=O)(=O)c1ccc(CCNS(=O)(=O)c2ccc(Cl)cc2)cc1	-3	0	-10	101*	-5	-19
CN1OC[C@@H]2CN(C(=O)C(C)(C)C)[C@H](c3ccc(-c4cccnc4)cc3)C[C@@H]21	5	0	5	8	-9	30*
CN1C(=O)c2cccc3c(N(C)C)ccc(c23)C1=O	14	23*	3	-4	9	9
CCOC(=O)c1sc2nc(NC(=O)C(C)(C)C)sc2c1C	-5	5	-19	32*	3	4
COc1cc(C)ccc1OCc1cc(C(=O)NC2CCOCC2)no1	-3	0	4	-7	10	-6
Cc1ccc(S(=O)(=O)N/N=C\C=C\c2ccccc2)cc1	0	0	9	-9	-6	3
O=[N+]([O-])c1cc(-c2ccn[nH]2)ccc1Cl	-9	2	10	-7	21	-6
O=S(=O)(Nc1ncn[nH]1)c1ccc2ccccc2c1	-1	0	0	4	4	-7
CC1(C)CC(=O)C(C=NCCN2CCN(C3CC(=O)N(c4cccc(Br)c4)C3=O)CC2)=C(O)C1 (stereo not given)	-2	3	-2	8	7	-13
Cc1c(C)n(Cc2ccccc2)c2ncnc(Cl)c12	-1	9	-19	35*	-25	19
COc1cc(NC(C)CCCN)c2ncccc2c1Oc1ccccc1 (stereo not given)	-2	0	7	-5	-7	3
CCn1c(CC(C)C)n[nH]c1=S	-4	0	5	4	8	-5
CCOC(=O)N1CCN(C(=O)c2ccc3c(=O)n(CCC4=CCCCC4)c(=O)[nH]c3c2)CC1	-5	1	-23	66*	-4	6
COc1cc(CN2CCN(C(c3ccccc3)c3ccccc3)CC2)cc(OC)c1OC	-9	2	-30	96*	-3	8
Cn1nnnc1SCC(=O)N1c2ccccc2Sc2ccc(Cl)cc21	-6	1	-20	30*	15	-10
CCCCC(Nc1ncnc2ccccc12)C(=O)O (stereo not given)	-4	0	5	-10	11	-9
Cn1c(=O)c2cc(NC(=O)CCc3ccccc3)ccc2n1Cc1cccc(C(F)(F)F)c1	1	5	1	-6	10	-4
O=C(Nc1ccc(F)cc1)c1cccc(N2C(=O)C3C4C=CC(C5CC45)C3C2=O)c1 (stereo not given)	2	13	-7	10	2	-2
C[N+]1(CCCCSc2ccc(O)cc2)CCCCC1	-11	0	-20	21	-8	-9
CCn1c(SCC(=O)NNC(=S)Nc2ccc(C)cc2)nnc1-c1ccc(Cl)cc1	-6	16*	11	-12	27	-5
COC(=O)N/N=C/c1cn(CCOc2ccc(OC)cc2)c2ccccc12	-2	15*	-9	15	7	0
O=C(NC1(C(F)(F)F)N=C(c2ccccc2)NC1=O)c1ccccc1 (stereo not given)	-5	0	4	-6	-13	27*
O=C(/C=C/c1ccncc1)c1ccc(NC(=O)c2ccccc2F)cc1	-5	5	-4	7	8	4
O=C1CCC(=O)c2ccc3c4c(ccc1c24)CC3	-6	0	2	-9	3	-5
C=CC[N+]1(CC#CCOC(c2ccccc2)c2ccccc2)CCOCC1	-14	0	-28	49*	-2	1
